This is part of a sample that, as a whole, favours compounds with a hit. Of some 83,000 tested, about 20% had one in any assay.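 Cells were grown in 96-well plates and exposed to the test compound at a single concentration for 48 hours; results are reported as percent growth, with values below 10 considered active.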 A number with no mark means an inactive call. The source made the active and inactive calls.
system: CCRF-CEM leukemia; experiment: NCI-60 one-dose screen, 48 h (100 = growth as untreated, 0 = no growth, -100 = all killed); conditions: 10 µM unless noted
Description: Growth inhibition of the CCRF-CEM human tumor cell line is measured as a screen for anti-cancer activity. Cells are grown in 96 well plates and exposed to the test compound for 48 hours. Compounds are tested at a single concentration, which is 10^-5 M for most compounds. The reported endpoint is percent growth (GI% or GIPRCNT), where numbers from 0 - 100% represent growth inhibition, and numbers from -100% - 0 represent cell death. For example, a value of 40 represents 60% growth inhibition. A value of 0 means no net growth occurred over the course of the experiment. A value of -40 indicates 40% of cells at the beginning of the experiment died by the end of the experiment. A value of -100 means all cells are dead at the end of the experiment.
NCI-60 Human Tumor Cell Lines Screen was performed using the standard one-dose NCI protocol, which is described in more detail at https://dtp.cancer.gov/discovery_development/nci-60/default.htm.
Compounds with GIPRCNT values below 10 were considered active. Activity score was based on GIPRCNT using the following formula: […]
Score is 0 for GIPRCNT values of 100 or above, 50 for GIPRCNT values of 0, and 100 for GIPRCNT values of -100.

Compound	growth
Cc1nc2sc(C(=O)Nc3ccccc3)c(N)c2cc1C(C)O (stereo not given)	16.6%
CCCCC(=O)Nc1c(C(=O)Nc2ccccc2)sc2nc3c(cc12)C(OC(=O)CCCC)CCC3 (stereo not given)	69.8%
O=C(CCCCCCCCC(=O)Nc1cccc(C2=NCCN2)c1)Nc1cccc(C2=NCCN2)c1	98%
CC1CCCN(CCCCCOc2ccc3oc4ccccc4c(=O)c3c2)C1 (stereo not given)	70.9%
Cc1ccccc1NC(=O)c1sc2nc(C)c(C(C)O)cc2c1N (stereo not given)	45.7%
CN(C)c1ccc(-c2ccc3[nH]c(=O)nc(-c4ccc(F)cc4)c3c2)cn1	12%
C=C1C(=O)O[C@H]2[C@H]1CC/C(COC(=O)CCCCC(=O)OC/C1=C/CC[C@@]3(C)O[C@H]3[C@H]3OC(=O)C(=C)[C@@H]3CC1)=C\CC[C@@]1(C)O[C@@H]21	0.447% (active)
O=C1NN(c2ccccc2)C(c2ccc3c(c2)OCO3)N2CCC[C@@H]12 (stereo not given in full)	108%
COc1ccc2c(c1)OC13Oc4cc(OC)ccc4C=C1CCCCC3=C2	80.9%
C=C1C(=O)O[C@H]2[C@H]1CC/C(COC(=O)n1ccnc1)=C\CC[C@@]1(C)O[C@@H]21	74.3%
CCCCc1n(Cc2ccc3ccccc3c2)c2ccccc2[n+]1Cc1ccc2ccccc2c1	-48.2% (active)
O=C(Nc1nc2ccc(C(F)(F)F)cc2s1)c1cc(Cl)ccc1O	15%
Nc1c(C(=O)Nc2ccccc2)sc2nc3c(cc12)CN(C(=O)OCc1ccccc1)CC3	31.8%
Nc1n[nH]c2cccc(C#Cc3cccc(NC(=O)c4cc(N5CCOCC5)cc(C(F)(F)F)c4)c3)c12	44.2%
NC(=O)C(O)(c1ccccc1)c1ccccc1	87.9%
C=C(C)[C@@H]1CC[C@]2(C(=O)O)CC[C@]3(C)[C@H](CC[C@@H]4[C@@]5(C)C[C@@H](CC#Cc6ccc(Cl)cc6)C(=O)C(C)(C)[C@@H]5CC[C@]43C)[C@@H]12	27.9%
CC(=O)Nc1ccc2c(c1)Cc1cc(F)ccc1-2	99.1%
COc1ccc2cc(/C=C3\N=C(c4cc(OC)c(OC)c(OC)c4)OC3=O)c(OC)nc2c1	111%
C=C1C(=O)O[C@H]2[C@H]1CC/C(COC(=O)NCC(=O)Nc1ccc(OC)c(C(N)=O)c1O)=C\CC[C@@]1(C)O[C@@H]21	-15.8% (active)
Nc1ccccc1NS(=O)(=O)c1ccc(Cl)cc1	96.6%

Compound	growth
N#Cc1c(-c2ccc(F)cc2)nc(N=Nc2c(O)[nH]c3ccccc23)nc1N1CCOCC1	77.4%
Cc1cc(C)cc(Nc2nccc(-c3c(-c4ccc(F)cc4)ncn3C3CCNCC3)n2)c1	-12.6% (active)
Cc1nnc(/N=C2\NC(=O)/C(=C/c3ccsc3)S2)s1	95.1%
C/C(=N/Nc1nc2ccccc2n1C)c1ccccn1	-6.15% (active)
COC(=O)/C=C/c1cc(OC(C)=O)c2c(c1)C(C(=O)OC)C(c1ccc(OC(C)=O)c(OC(C)=O)c1)O2 (stereo not given)	9.72% (active)
Cc1cnc(SCc2ccc(Cl)cc2Cl)nc1Nc1ccc(Cl)c(Cl)c1	85.6%
COc1ccc(C(C)c2cc(OC)c(OC)c(OC)c2)cc1 (stereo not given)	18.5%
Cc1nn(-c2ccc(-c3ccc(OC(F)(F)F)cc3)cc2)c2nc(-c3ccccc3)nc(N)c12	88.9%
O=C(O)CCNC1CCCCC1	102%
Cc1ccc(C(=O)/C(=C/c2ccc([N+](=O)[O-])cc2)S(=O)Cc2ccccc2)cc1 (stereo not given)	6.67% (active)
COc1ccc(Cc2nc(C#N)c(N3CCN(c4ccc(F)cc4)CC3)o2)cc1	83.7%
CC(C)NS(=O)(=O)c1cccc(-c2ccc3c(=O)n(CCCN)c4c(c3c2)C(=O)c2ccccc2-4)c1	88.2%
O=C(CN1N=C(c2ccc(F)cc2)CCC1=O)Nc1nc2ccccc2s1	-72.1% (active)
CCCCCCC/C=C/[C@H]1O[C@]23C(=O)C[C@@]4(C[C@@H](OC5OC(CO)C(O)C(O)C5O)C[C@@H]4[C@H]2C=C1C)OC3=O (stereo not given in full)	19%
Nc1c(C(=O)c2ccccc2)sc2nc(-c3cc4ccccc4o3)cc(-c3ccc(Cl)cc3)c12	105%
CC[C@H](Nc1ncnc2nc[nH]c12)c1nc2cccc(CC(=O)c3ccc(C(=O)NO)cc3)c2c(=O)n1-c1ccccc1	90.1%
O=C(CCCC(=O)Nc1ccc(-n2nnc3cc(Cl)c(Cl)cc32)cc1)Nc1ccc(-n2nnc3cc(Cl)c(Cl)cc32)cc1	77.6%
CCn1cc(C(=O)O)c(=O)c2cc(F)c(N3CCN(CC(=O)Nc4ccc(/C(C)=N/OC)cc4)CC3)cc21	105%
C=C(C)[C@@H]1CC[C@]2(C(=O)n3ccnc3)CC[C@]3(C)[C@H](CC[C@@H]4[C@@]5(C)CCCNC(C)(C)[C@@H]5CC[C@]43C)[C@@H]12	0.353% (active)
N#Cc1nc(-c2ccccc2)oc1S(=O)(=O)NCC(c1ccc(Cl)cc1)N1CCCCC1 (stereo not given)	1.94% (active)

— PubChem BioAssay (NCI)
